Out of some 1,400 compounds screened, about 45 (3%) were called active.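 The calls were made as follows: active = half-maximal dose of signal decrease from fit no higher than ten times the top valid tested dose; inconclusive = fit invalid, or curve flat with 30 to 70% inhibition; inactive = the rest.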 These entries were drawn from the full list. Entries with a potency or affinity are not part of this list.

For this assay, the target named is Lysine-specific demethylase 4A (Homo sapiens) (UniProt O75164). The assay is described as follows: inhibition of JMJD2A H3K9me3 demethylation – biochemical, DELFIA europium, cherry-picked samples, selectivity assay for GASC-1 inhibitor project, dose response (AID 488840).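 Also: europium signal reports the dimethyl H3K9 product detected by antibody so inhibitors lower it.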 Particulars: GST-JMJD2A(1-420) H3K9me3 demethylation; series mostly up to 6 µM.
Chain of Lysine-specific demethylase 4A (Homo sapiens) (O75164 whole entry, looked up): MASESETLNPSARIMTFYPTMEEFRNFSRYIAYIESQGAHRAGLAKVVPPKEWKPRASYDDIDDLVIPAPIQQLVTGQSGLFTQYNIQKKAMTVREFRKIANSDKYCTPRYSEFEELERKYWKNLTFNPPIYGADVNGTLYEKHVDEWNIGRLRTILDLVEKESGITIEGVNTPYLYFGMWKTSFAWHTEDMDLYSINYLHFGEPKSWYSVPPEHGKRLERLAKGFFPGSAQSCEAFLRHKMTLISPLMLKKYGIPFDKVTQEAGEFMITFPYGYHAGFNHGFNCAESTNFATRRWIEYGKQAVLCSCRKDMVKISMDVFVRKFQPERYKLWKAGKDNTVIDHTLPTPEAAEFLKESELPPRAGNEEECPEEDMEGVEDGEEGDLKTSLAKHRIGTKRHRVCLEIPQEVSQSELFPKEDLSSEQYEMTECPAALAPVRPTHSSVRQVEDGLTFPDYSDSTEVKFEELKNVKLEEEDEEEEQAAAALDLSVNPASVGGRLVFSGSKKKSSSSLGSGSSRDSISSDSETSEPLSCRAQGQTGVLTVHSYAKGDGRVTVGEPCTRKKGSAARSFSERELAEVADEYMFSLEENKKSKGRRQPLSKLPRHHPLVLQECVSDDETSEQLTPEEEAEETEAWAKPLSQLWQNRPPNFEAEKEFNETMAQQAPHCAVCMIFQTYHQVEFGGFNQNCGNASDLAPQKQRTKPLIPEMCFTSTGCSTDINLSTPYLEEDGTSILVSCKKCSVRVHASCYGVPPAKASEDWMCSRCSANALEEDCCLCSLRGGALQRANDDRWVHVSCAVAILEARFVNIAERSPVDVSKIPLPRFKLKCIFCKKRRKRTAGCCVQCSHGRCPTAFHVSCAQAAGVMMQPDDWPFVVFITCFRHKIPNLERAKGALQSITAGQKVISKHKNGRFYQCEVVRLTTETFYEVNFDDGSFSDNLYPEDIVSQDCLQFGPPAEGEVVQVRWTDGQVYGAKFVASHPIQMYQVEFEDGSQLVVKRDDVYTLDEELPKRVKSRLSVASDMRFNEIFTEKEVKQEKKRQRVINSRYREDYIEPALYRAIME
Take `CCOC(=O)Cc1csc(NC(=O)COc2cccc(C)c2)n1`: the result was inactive.
Then `Cc1ccccc1-n1nc(C)c2cc(C(=O)N3CCN(S(=O)(=O)c4ccc(F)cc4)CC3)sc21`, with “inactive”; and `Cc1cccc(-c2noc(CCC(=O)NC3CCCC3)n2)c1`, with “inactive”; and `COc1ccc(CN2CCCCC2C)c(C)c1C` (configuration not stated), with “inactive”.
The value for `CC(C)CCN(C(=O)C1=COCCO1)c1c(N)n(Cc2ccccc2)c(=O)[nH]c1=O` was “inactive”; that for `Cn1c(=O)[nH]c(=O)c2c1nc(NCCCO)n2Cc1ccc(F)cc1` was “inactive”.
On to `COC(=O)COc1ccc(Oc2cc(C)nc(SC)n2)nn1`, for which the result was inactive.
The value for `Cc1ccc2c(c1)N(CC(=O)NCC1CCCO1)C(=O)C(C(C)C)O2` (configuration not stated) was “inactive”; that for `C=CCn1c(N)c(-c2nc3ccccc3n2C)sc1=S` was “inactive”.
Then `COc1ccc(C(=O)N2CCCC(c3nc(-c4ccc(OC)c(OC)c4)no3)C2)c(OC)c1` (configuration not stated), with “inactive”; and `O=C(NCCCN1CCOCC1)c1cccc(S(=O)(=O)N2CCc3ccccc3C2)c1`, with “inactive”; and `O=C(Nc1cc(S(=O)(=O)N2CCOCC2)ccc1N1CCCC1)c1ccc(F)cc1`, with “inactive”.
The value for `O=C(COC(=O)c1cccc(S(=O)(=O)NCc2ccccc2)c1)Nc1ccccc1OC(F)F` was “inactive”; that for `c1coc(CSCc2cn3cccnc3n2)c1` was “inactive”.
Regarding `COC(=O)[C@]1(C)N[C@H](CN(C)C(=O)Nc2ccc(F)cc2)[C@@H]2C(=O)N(C)C(=O)[C@@H]21`, the outcome was inactive.
The value for `Cc1cccc(NC(=O)C2CCCN(S(=O)(=O)c3c(C)nn(C)c3C)C2)n1` (configuration not stated) was “inactive”; that for `CN(C(=O)c1ccc(Cl)c([N+](=O)[O-])c1)C1(C)CCS(=O)(=O)C1` (configuration not stated) was “inactive”.
On to `O=C1NC(=S)N/C1=C/c1cc2c(cc1[N+](=O)[O-])OCO2`, for which the call was inactive.
With `N#CC1(NC(=O)Cn2ncc(Cl)c(Cl)c2=O)CCCCC1`, the compound was called inactive.
With `CCOC(=O)C1=C(C)N(C)C(C)=C(C(=O)OCC)C1c1cccnc1`, the outcome was inactive.
Then `COc1cccc(CNC(=O)c2cc3c(cc2Cl)N2CCCCCC2=NS3(=O)=O)c1`, with “inactive”; and `C#CCOCCOCCOCCNc1nc(N2CCN(C(=O)CCCCCCCCCCNC(=O)[C@H](CCCCN)n3cc(CCO)nn3)CC2)nc(N2CCN(C(=O)CCCCCCCCCCNC(=O)[C@H](CCCCN)n3cc(C[C@@H](C)CC)nn3)CC2)n1`, with “inactive”.
Then `C#CCOCCOCCOCCNc1nc(N2CCN(C(=O)CCCCCCCCCCNC(=O)[C@H]([C@@H](C)CC)n3cc(CCCCN=C(N)N)nn3)CC2)nc(N2CCN(C(=O)CCCCCCCCCCNC(=O)[C@H](CCCCN)n3cc(C)nn3)CC2)n1`, with “inactive”; and `O=C1C=C(NCc2ccc3c(c2)OCO3)CC(c2ccccc2)C1` (configuration not stated), with “inactive”; and `Cc1cc(C(F)(F)F)nn1C(=O)c1cccnc1Cl`, with “inactive”.
The value for `O=C(NCCCNCCCNC(=O)c1ccc(/C=N/O)nc1)c1ccc(/C=N/O)nc1` was “inactive”; that for `COC(=O)CSC1=C(C#N)C(c2ccsc2)CC(=O)N1` (configuration not stated) was “inactive”; that for `COc1ccc(N2C(=O)CSC23CCCCC3)cc1` was “inactive”.
Take `Cc1cccnc1Nc1nc(-c2ccc(O)cc2)cs1`: the outcome was inactive.
The value for `COc1ccc(/C=C(/C(=O)NCc2ccccc2)c2ccccc2)cc1` was “inactive”; that for `Cc1cccc(NC(=S)N2CCN(Cc3ccc4c(c3)OCO4)CC2)c1C` was “inactive”; that for `CC1(C)[N+]([O-])=C2C(=[N+]([O-])C1(C)C)c1ccccc1/C2=N\O` was “inactive”.
Take `O=C1NCCN1CCNS(=O)(=O)c1ccccc1[N+](=O)[O-]`: the outcome was inactive.
In the case of `Cc1ccc(NC(=O)COC(=O)c2ccco2)cc1S(=O)(=O)N1CCOCC1`, the call was inactive.
For `Cc1ccc(/C=N/NC(=O)c2ccc(C(=O)N/N=C/c3ccc(C)s3)o2)s1`, the outcome was inactive.
For the compound `CC(C)C[C@@H]1CN=C(N)N1C[C@@H]1CCCN1C[C@H](C)N1C[C@@H](Cc2ccccc2)N(CCc2ccc(Cl)c(Cl)c2)C1=N`, the result was inactive.
Turning to `Cc1ccc(S(=O)(=O)N2CCOCC2)cc1C(=O)NNC(=O)c1ccoc1C`, the compound was called inactive.
In the case of `COCCCNC(=O)CC1C[C@H](C(=O)N2CCOCC2)[C@@]2(C)c3[nH]c4ccccc4c3CCN2C1=O` (some centres not stated), the outcome was inactive.
Take `Cc1noc(C)c1CCC(=O)N1CCCC(CCC(=O)NCc2ccccc2F)C1` (configuration not stated): the compound was called inactive.
In the case of `COCCn1c(N)c(C(=O)NCC2CCCO2)c2nc3ccccc3nc21` (configuration not stated), the compound was classed as inactive.
As for `Cn1c(=O)c2c(nc(NC3CCCCC3)n2Cc2ccccc2)n(C)c1=O`, the compound was called inactive.
Then `CC(=O)C[C@@H](O)CC(=O)[C@@H]1OC(=O)[C@@H](C)C/C=C\Cc2ccccc21`, with “inactive”; and `CCN1C(=O)C(CC(=O)Nc2ccc(OC)cc2)N(CCc2ccccc2F)C1=S` (configuration not stated), with “inactive”; and `COC(=O)C1CC(O)CN1C(=O)NC1CCCCC1` (configuration not stated), with “inactive”.
For `CNc1nc2c(c(=O)[nH]c(=O)n2C)n1CCCc1ccccc1`, the outcome was inactive.
The value for `CCCCn1c(=O)[nH]c(=O)c2c1nc(-c1cc(Cl)c(OC)c(OC)c1)n2C` was “inactive”.
On to `COc1ccc(/C=N/NS(=O)(=O)c2ccc(NC(C)=O)cc2)cc1`, for which the call was inactive.
Regarding `N/C(=N\S(=O)(=O)c1cc(C(F)(F)F)cc(C(F)(F)F)c1)c1ccccc1`, the call was inactive.
Then `C[C@@H]1CN([C@@H](C)CO)C(=O)c2cc(NC(=O)Nc3ccc4c(c3)OCO4)ccc2O[C@H]1CN(C)S(=O)(=O)c1ccc(F)cc1`, with “inactive”.
In the case of `COC(=O)c1ccc(CSc2nc3sc(C(=O)O)c(C)c3c(=O)[nH]2)cc1`, the outcome was inactive.
Then `CC1CCN(C(=S)NC(=O)c2cccc([N+](=O)[O-])c2)CC1`, with “inactive”; and `COc1ccccc1CNC(=O)COc1ccc(S(=O)(=O)N2CCOCC2)cc1C`, with “inactive”.
As for `O=C(NC1CC2CCC1C2)C1COc2ccccc2O1` (configuration not stated), the outcome was inactive.
On to `O=C(CN1C(=O)c2ccccc2C1=O)NCC1COc2ccccc2O1` (configuration not stated), for which the call was inactive.
Then `COc1ccccc1/C=C1\SC(=S)N(CCC(=O)NNC(=O)c2ccccc2OC)C1=O`, with “inactive”.
Consider `CNC[C@@H]1Oc2c(NC(=O)Nc3ccccc3)cccc2C(=O)N([C@@H](C)CO)C[C@H]1C`, for which the compound was classed as inactive.
As for `N#Cc1cc(-c2ccccc2)nnc1Sc1ccccc1`, the call was inactive.
Then `COc1ccc(OCC(=O)N2CCC3(CC2)CC(=O)c2ccccc2O3)cc1`, with “inactive”.
For `Cc1ccc(S(=O)(=O)N2[C@@H](c3ccc(Br)cc3)C(C(=O)O)=CC[C@H]2c2cccc(Cl)c2)cc1`, the call was inactive.
The value for `CCc1ccc([C@@H]2CC=C(C(=O)O)[C@H](c3ccc(Br)cc3)N2S(=O)(=O)c2ccc(C)cc2)cc1` was “inactive”; that for `O=C(Nc1nnc(-c2cc(Cl)ccc2Cl)o1)c1ccco1` was “inactive”.
Then `O=C(Oc1ccc(N2C(=O)CCC2=O)cc1)c1ccccc1`, with “inactive”; and `O=C(CC1C[C@H](C(=O)N2CCCCC2)[C@@]2(CCc3ccccc3)c3[nH]c4ccccc4c3CCN2C1=O)NCCC1=CCCCC1` (some centres not stated), with “inactive”; and `Cc1ccc(OCC(=O)Nc2ccccc2Sc2ccccc2)c([N+](=O)[O-])n1`, with “inactive”.
The value for `O=c1oc(C2(O)CCCCC2)cc2ccccc12` was “inactive”; that for `COc1ccc(C(=O)O/N=C(\C)c2cnccn2)cc1` was “inactive”; that for `COc1ccc(NC(=O)N(C)C[C@H]2Oc3ccc(NC(=O)CCC(F)(F)F)cc3C(=O)N([C@H](C)CO)C[C@@H]2C)cc1` was “inactive”.
Take `O=C(CSc1nc(-c2ccccc2)cc(=O)[nH]1)NCc1ccc2c(c1)OCO2`: the compound was classed as inactive.
The value for `O=S(=O)(c1ccc2nc(Nc3ccccc3)ccc2c1)N1CCCCC1` was “inactive”; that for `N#Cc1cnn(CC2CCCCC2)c1N` was “inactive”; that for `CC(=O)C(Sc1nc(N2CCOCC2)nc(N2CCOCC2)n1)C(=O)Nc1ccccc1` (configuration not stated) was “inactive”.
The value for `CCOC(=O)C1=C(C)NC(=O)NC1c1ccc(Br)s1` (configuration not stated) was “inactive”.
The value for `CCOC(=O)C1=C(c2ccccc2)NC(=O)NC1c1ccc(O)c(OCC)c1` (configuration not stated) was “inactive”.
As for `Cc1cc(SCC(=O)c2ccccc2)n2nc(C)nc2n1`, the outcome was inactive.
Regarding `N=c1nc(-c2ccccc2)ccn1O`, the result was inactive.
Turning to `O=C(NCC1CCCO1)Nc1ccccc1` (configuration not stated), the compound was classed as inactive.
Then `CCOc1ccc(CN2CCN(Cc3nc(C(C)C)cs3)CC2CCO)cc1` (configuration not stated), with “inactive”; and `O=C(OCc1c(Cl)cccc1Cl)c1cnccn1`, with “inactive”; and `Cc1ccc(NN=Nc2nc3c([nH]2)c(=O)n(C)c(=O)n3C)cc1`, with “inactive”.
The value for `Cn1c(=O)c2[nH]c(N3CCN(c4cccc(O)c4)CC3)nc2n(C)c1=O` was “inactive”; that for `C#CCOCCOCCOCCNc1nc(N2CCN(C(=O)C([C@@H](C)O)n3cc([C@@H](N)CCCCN)nn3)CC2)nc(N2CCN(C(=O)[C@H](CC(N)=O)n3cc([C@@H](N)C(C)C)nn3)CC2)n1` (some centres not stated) was “inactive”; that for `COc1ccc(/C=N/N(C)c2cc(=O)n(C)c(=O)[nH]2)cc1OC` was “inactive”.
Then `Nc1ccc(S(=O)(=O)NC2(C(F)(F)F)NC(=O)N(c3ccc(F)cc3)C2=O)cc1` (configuration not stated), with “inactive”.
With `COc1ccc(N(Cc2cc3cccc(C)c3[nH]c2=O)S(C)(=O)=O)cc1`, the compound was classed as inactive.
Consider `O=C(Nc1ccccc1)N(CCc1nc2ccccc2[nH]1)C1CCCC1`, for which the outcome was inactive.
As to `COc1ccc(NC(=O)NCCCCc2ccccc2)c(OC)c1`, the compound was called inactive.
In the case of `O=C(Cn1cnc2c(OCc3ccccc3)ncnc21)NCCCc1ccccc1`, the call was inactive.
For `Cc1cc(NC(=O)CCC(=O)N(c2ccccc2)C2(C(=O)NC3CCCCC3)CCCC2)no1`, the result was inactive.
Turning to `Cc1cnc(NC(=O)c2ccc(-c3nc4ccccc4s3)o2)s1`, the outcome was inactive.
In the case of `Cn1c(/N=C/c2cc(Cl)ccc2O)nc2ccccc21`, the outcome was inactive.
Regarding `O=C(COC(=O)C1(c2ccc(Cl)cc2)CCCC1)NC1CCS(=O)(=O)C1` (configuration not stated), the outcome was inactive.
Then `O=C(CSc1nnc(CNC(=O)c2c(F)cccc2Cl)o1)Nc1ccc2c(c1)OCCO2`, with “inactive”; and `COc1ccc(-c2nn3c(-c4ccco4)nnc3s2)cc1OC`, with “inactive”; and `CC(C)(C)n1nc2c(c1NC(=O)c1ccc(Br)o1)CS(=O)C2` (configuration not stated), with “inactive”.
Then `O=C(Nc1ccc(-c2nc3ncccc3o2)cc1)c1ccc(Br)o1`, with “inactive”; and `CCn1c(CCn2ccnc2C)n[nH]c1=S`, with “inactive”; and `COC(=O)c1cc(S(=O)(=O)N2CCN(c3ccc(F)cc3)CC2)c[nH]1`, with “inactive”.

Values taken from PubChem BioAssay AID488840 (Broad Institute, 2010).
